PubChem BioAssay (NCI)
This is part of a sample that, as a whole, favours compounds with a hit. Of some 83,000 tested, about 20% had one in any assay.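 Each cell line was grown in a 96-well plate and treated with one concentration of compound for 48 hours. Values below 10 were considered active.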 The source made the active and inactive calls.

Tests used:
Experiment in all cases: NCI-60 one-dose screen, 48 h (100 = growth as untreated, 0 = no growth, -100 = all killed)
SK-MEL-2 melanoma = details: 10 µM unless noted
EKVX NSCLC = details: 10 µM unless noted
SN12C renal = details: 10 µM unless noted
UO-31 renal = details: 10 µM unless noted
TK-10 renal = details: 10 µM unless noted
ACHN renal = details: 10 µM unless noted
CAKI-1 renal = details: 10 µM unless noted
A498 renal = details: 10 µM unless noted
CCRF-CEM leukemia = details: 10 µM unless noted
MOLT-4 leukemia = details: 10 µM unless noted
SR leukemia = details: 10 µM unless noted
RPMI-8226 leukemia = details: 10 µM unless noted
OVCAR-8 ovarian = details: 10 µM unless noted
OVCAR-5 ovarian = details: 10 µM unless noted
OVCAR-4 ovarian = details: 10 µM
SK-OV-3 ovarian = details: 10 µM unless noted
OVCAR-3 ovarian = details: 10 µM unless noted
HS 578T breast = details: 10 µM unless noted
NCI/ADR-RES ovarian = details: 10 µM unless noted

Measured: growth

CCN(CC)CCCC(C)Nc1c2ccc(C)cc2nc2ccc(OC)cc12 (stereo unspecified)
active: UO-31 renal -16.5% | MOLT-4 leukemia 9.16% | SR leukemia 4.33% | RPMI-8226 leukemia 1.21% | OVCAR-4 ovarian -6.2% | HS 578T breast 0.397%
inactive: SK-MEL-2 melanoma 39.2% | EKVX NSCLC 42.3% | SN12C renal 43.3% | TK-10 renal 15.4% | ACHN renal 25.5% | CAKI-1 renal 38% | A498 renal 70.2% | CCRF-CEM leukemia 30.9% | OVCAR-8 ovarian 34.3% | OVCAR-5 ovarian 76.2% | SK-OV-3 ovarian 55.7% | OVCAR-3 ovarian 28.9% | NCI/ADR-RES ovarian 64%

Nc1ccc(Cl)c([N+](=O)[O-])c1
inactive: SK-MEL-2 melanoma 97.4% | EKVX NSCLC 92% | SN12C renal 105% | UO-31 renal 101% | TK-10 renal 103% | ACHN renal 87% | CAKI-1 renal 78.8% | A498 renal 89.5% | CCRF-CEM leukemia 94% | MOLT-4 leukemia 106% | SR leukemia 90.1% | RPMI-8226 leukemia 97.8% | OVCAR-8 ovarian 101% | OVCAR-5 ovarian 86% | OVCAR-4 ovarian 97.4% | SK-OV-3 ovarian 108% | OVCAR-3 ovarian 114% | HS 578T breast 110% | NCI/ADR-RES ovarian 105%

CCCCOC(=O)c1cccc([N+](=O)[O-])c1
active: CCRF-CEM leukemia 1.56%
inactive: SK-MEL-2 melanoma 113% | EKVX NSCLC 93.4% | SN12C renal 108% | UO-31 renal 94.7% | TK-10 renal 111% | ACHN renal 112% | CAKI-1 renal 105% | A498 renal 94.7% | MOLT-4 leukemia 122% | SR leukemia 132% | RPMI-8226 leukemia 90.2% | OVCAR-8 ovarian 100% | OVCAR-5 ovarian 97.9% | OVCAR-4 ovarian 113% | SK-OV-3 ovarian 109% | OVCAR-3 ovarian 114% | HS 578T breast 114% | NCI/ADR-RES ovarian 107%

CCN(CC)CCS(=O)(=O)CCNc1ccnc2cc(Cl)ccc12
inactive: SK-MEL-2 melanoma 15.2% | EKVX NSCLC 26.7% | SN12C renal 18.5% | TK-10 renal 13.5% | OVCAR-8 ovarian 14.5% | OVCAR-5 ovarian 18.6% | OVCAR-4 ovarian 24.7% | SK-OV-3 ovarian 22.5%
active: UO-31 renal -25.6% | ACHN renal 7.29% | CAKI-1 renal 8.63% | A498 renal -29.1% | CCRF-CEM leukemia 3.54% | MOLT-4 leukemia -30.1% | SR leukemia 6.28% | RPMI-8226 leukemia -4.96% | OVCAR-3 ovarian -14.9% | NCI/ADR-RES ovarian -14.2%

Cn1c(=O)c(C#N)c(-c2ccco2)n2c(S(=O)(=O)Cc3ccccc3)nnc12
inactive: SK-MEL-2 melanoma 58.5% | EKVX NSCLC 99.7% | SN12C renal 110% | UO-31 renal 41.4% | TK-10 renal 78.3% | ACHN renal 65.9% | CAKI-1 renal 82.4% | A498 renal 84.8% | CCRF-CEM leukemia 77.4% | MOLT-4 leukemia 102% | SR leukemia 65.3% | RPMI-8226 leukemia 80.4% | OVCAR-8 ovarian 48.9% | OVCAR-5 ovarian 99.3% | OVCAR-4 ovarian 81.9% | SK-OV-3 ovarian 111% | OVCAR-3 ovarian 103% | HS 578T breast 124% | NCI/ADR-RES ovarian 90.4%

CCCCCCCCCCCCCCNC(=O)Nc1ccc(Cl)c(Cl)c1
active: UO-31 renal 8.71% | ACHN renal 9.14% | NCI/ADR-RES ovarian -0.731%
inactive: SK-MEL-2 melanoma 14.5% | EKVX NSCLC 31.9% | SN12C renal 20.2% | TK-10 renal 41.3% | CAKI-1 renal 10.8% | A498 renal 96.7% | CCRF-CEM leukemia 63.7% | MOLT-4 leukemia 103% | SR leukemia 95% | RPMI-8226 leukemia 72.6% | OVCAR-8 ovarian 30.5% | OVCAR-5 ovarian 64.8% | OVCAR-4 ovarian 24.7% | SK-OV-3 ovarian 73% | OVCAR-3 ovarian 15.5% | HS 578T breast 84.2%

Cc1cccc([N+](=O)[O-])c1I
inactive: SK-MEL-2 melanoma 112% | EKVX NSCLC 95.4% | SN12C renal 107% | UO-31 renal 85.1% | TK-10 renal 113% | ACHN renal 105% | CAKI-1 renal 100% | A498 renal 93% | CCRF-CEM leukemia 87.2% | MOLT-4 leukemia 122% | SR leukemia 128% | RPMI-8226 leukemia 99.6% | OVCAR-8 ovarian 98.2% | OVCAR-5 ovarian 98.9% | OVCAR-4 ovarian 110% | SK-OV-3 ovarian 115% | OVCAR-3 ovarian 118% | HS 578T breast 113% | NCI/ADR-RES ovarian 109%

NC1=NC(=O)NC1(c1ccccc1)c1ccccc1
inactive: SK-MEL-2 melanoma 68.2% | EKVX NSCLC 111% | SN12C renal 88.1% | UO-31 renal 96.3% | TK-10 renal 92% | ACHN renal 95.8% | CAKI-1 renal 94.6% | A498 renal 87.6% | CCRF-CEM leukemia 86.2% | MOLT-4 leukemia 87.6% | SR leukemia 97.9% | RPMI-8226 leukemia 94.3% | OVCAR-8 ovarian 97.7% | OVCAR-5 ovarian 83.2% | OVCAR-4 ovarian 105% | SK-OV-3 ovarian 92.7% | OVCAR-3 ovarian 105% | HS 578T breast 98.3% | NCI/ADR-RES ovarian 106%

Nc1cc(NN=C(c2ccc(O)cc2)c2ccc(O)cc2)c([N+](=O)[O-])cc1[N+](=O)[O-]
active: SK-MEL-2 melanoma -93.6% | UO-31 renal -88.7% | OVCAR-8 ovarian -75.8% | OVCAR-5 ovarian -50.9% | SK-OV-3 ovarian -44.4% | NCI/ADR-RES ovarian 7.33%
inactive: EKVX NSCLC 97% | SN12C renal 53% | TK-10 renal 84.3% | ACHN renal 18.1% | CAKI-1 renal 90.7% | A498 renal 101% | CCRF-CEM leukemia 91.3% | MOLT-4 leukemia 69.5% | SR leukemia 39.2% | RPMI-8226 leukemia 74.3% | OVCAR-4 ovarian 76.1% | OVCAR-3 ovarian 82% | HS 578T breast 71.4%

CC(C)[N+](C)(C)CC(O)COc1cccc2ccccc12 (stereo unspecified)
inactive: SK-MEL-2 melanoma 104% | EKVX NSCLC 101% | SN12C renal 103% | UO-31 renal 76.4% | TK-10 renal 111% | ACHN renal 101% | CAKI-1 renal 102% | A498 renal 92.9% | CCRF-CEM leukemia 88.1% | MOLT-4 leukemia 109% | SR leukemia 107% | RPMI-8226 leukemia 94.1% | OVCAR-8 ovarian 98.4% | OVCAR-5 ovarian 94.6% | OVCAR-4 ovarian 116% | SK-OV-3 ovarian 110% | OVCAR-3 ovarian 96.8% | HS 578T breast 128% | NCI/ADR-RES ovarian 108%

O=C(N/N=C/c1c(Cl)cccc1Cl)c1cccc(Nc2ccnc(C(F)(F)F)c2)c1
inactive: SK-MEL-2 melanoma 92.2% | EKVX NSCLC 74.4% | SN12C renal 91% | UO-31 renal 77.4% | TK-10 renal 90.8% | ACHN renal 87.5% | CAKI-1 renal 88% | A498 renal 95.3% | CCRF-CEM leukemia 87.8% | MOLT-4 leukemia 88.1% | SR leukemia 106% | RPMI-8226 leukemia 70.1% | OVCAR-8 ovarian 89.9% | OVCAR-5 ovarian 108% | OVCAR-4 ovarian 69.3% | SK-OV-3 ovarian 102% | OVCAR-3 ovarian 137% | HS 578T breast 107% | NCI/ADR-RES ovarian 102%

O=C(N/N=C/c1ccc([N+](=O)[O-])cc1)c1ccc(Br)o1
active: UO-31 renal -17.5%
inactive: SK-MEL-2 melanoma 33.6% | EKVX NSCLC 112% | SN12C renal 102% | TK-10 renal 131% | ACHN renal 107% | CAKI-1 renal 106% | A498 renal 116% | CCRF-CEM leukemia 99.5% | MOLT-4 leukemia 123% | SR leukemia 106% | RPMI-8226 leukemia 72% | OVCAR-8 ovarian 71.8% | OVCAR-5 ovarian 104% | OVCAR-4 ovarian 99.8% | SK-OV-3 ovarian 79.3% | OVCAR-3 ovarian 121% | HS 578T breast 127% | NCI/ADR-RES ovarian 99.6%

NNC(=O)c1ccc(C(=O)NN)cc1
inactive: SK-MEL-2 melanoma 122% | EKVX NSCLC 101% | SN12C renal 109% | UO-31 renal 87.1% | TK-10 renal 105% | ACHN renal 111% | CAKI-1 renal 105% | A498 renal 70.2% | CCRF-CEM leukemia 94.4% | MOLT-4 leukemia 130% | SR leukemia 126% | RPMI-8226 leukemia 104% | OVCAR-8 ovarian 84.9% | OVCAR-5 ovarian 113% | OVCAR-4 ovarian 127% | SK-OV-3 ovarian 119% | OVCAR-3 ovarian 112% | HS 578T breast 97.9% | NCI/ADR-RES ovarian 104%

O=C1C(Cl)=C(Nc2ccc3cn[nH]c3c2)C(=O)c2ccccc21
active: SK-MEL-2 melanoma -28.6% | EKVX NSCLC -64.7% | SN12C renal -42.9% | UO-31 renal -97.7% | CAKI-1 renal -94.4% | CCRF-CEM leukemia -43.8% | MOLT-4 leukemia -38.4% | SR leukemia -52% | RPMI-8226 leukemia -54.7% | OVCAR-8 ovarian -58.2% | OVCAR-5 ovarian -37.9% | OVCAR-4 ovarian -98.9% | OVCAR-3 ovarian -100% | HS 578T breast -50.4% | NCI/ADR-RES ovarian -67.5%
inactive: TK-10 renal 19.8% | ACHN renal 41.1% | A498 renal 93% | SK-OV-3 ovarian 87.2%

O=C(Oc1ccc(Cl)cc1[N+](=O)[O-])Oc1ccc(Cl)cc1[N+](=O)[O-]
inactive: SK-MEL-2 melanoma 103% | EKVX NSCLC 108% | SN12C renal 107% | UO-31 renal 88.8% | TK-10 renal 120% | ACHN renal 108% | CAKI-1 renal 104% | A498 renal 154% | CCRF-CEM leukemia 102% | MOLT-4 leukemia 97.8% | SR leukemia 82.1% | RPMI-8226 leukemia 100% | OVCAR-8 ovarian 108% | OVCAR-5 ovarian 108% | OVCAR-4 ovarian 119% | SK-OV-3 ovarian 120% | OVCAR-3 ovarian 119% | NCI/ADR-RES ovarian 119%

Cc1ccc(S(=O)(=O)Oc2ccc([N+](=O)[O-])cc2[N+](=O)[O-])cc1
inactive: SK-MEL-2 melanoma 78.8% | EKVX NSCLC 101% | SN12C renal 32.7% | UO-31 renal 73.6% | TK-10 renal 110% | ACHN renal 104% | CAKI-1 renal 82.3% | A498 renal 94.3% | CCRF-CEM leukemia 23% | MOLT-4 leukemia 54.2% | SR leukemia 56.6% | RPMI-8226 leukemia 53.2% | OVCAR-8 ovarian 78.8% | OVCAR-5 ovarian 111% | OVCAR-4 ovarian 63.6% | SK-OV-3 ovarian 119% | OVCAR-3 ovarian 107% | NCI/ADR-RES ovarian 85.1%
